Values joined by “and” are separate entries in the source; they are usually repeats but may differ in a detail not shown here. Identical values can stand only once. The campaign covered roughly 5,500 compounds. About 2,000 (36%) were called active. Inconclusive results (about 18%) are left out. Rule as the data show it: active = normalized growth mostly below about 0.91 (no sharp cut-off); inconclusive = no clear call, values can overlap the other calls; inactive = mostly above about 0.92. The list shows a part of the results.
Assay: chemical genetic growth profiling, strain panel (AID 1159580);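 also: tested at 20 µM; growth read once vehicle control cultures reached saturation at 30 °C; 1 = growth at the plate median or of vehicle wells; lower values mean less growth of the strain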
Settings: S. cerevisiae deletion strains, growth OD

Measured: normalized growth

CC(C)NCC(O)c1ccc(O)c(O)c1 (stereo not given)
inactive: locus YAL013W, strain DEP1, hits give low values 1.01 | locus YAL021C, strain ccr4, hits give low values 0.994 | locus YAL026C, strain drs2, hits give low values 0.994 | locus YAL030W, strain snc1, hits give low values 0.996 | locus YAL040C, strain CLN3, hits give low values 1 and 1.06 | locus YBL061C, strain skt5, hits give low values 0.99 | locus YBR009C, strain hhf1, hits give low values 0.995 | locus YBR021W, strain FUR4, hits give low values 1.01 | locus YBR023C, strain chs3, hits give low values 0.982 | locus YBR171W, strain sec66, hits give low values 0.979 | locus YBR229C, strain ROT2, hits give low values 1.02 | locus YBR231C, strain swc5, hits give low values 0.997 | locus YBR279W, strain paf1, hits give low values 0.973 | locus YCL011C, strain gbp2, hits give low values 0.978 | locus YCL016C, strain dcc1, hits give low values 0.951 | locus YCL029C, strain bik1, hits give low values 1 | locus YCL061C, strain MRC1 (second series), hits give low values 0.995 and 0.99 | locus YCL061C, strain MRC1, hits give low values 0.985 | locus YCL069W, strain vba3, hits give low values 1 | locus YCR088W, strain abp1, hits give low values 0.99 | locus YDL005C, strain med2, hits give low values 0.997 | locus YDL035C, strain GPR1, hits give low values 1.02 | locus YDL040C, strain nat1, hits give low values 1.01 | locus YDL074C, strain BRE1, hits give low values 1.03 | locus YDL101C, strain DUN1, hits give low values 1.01 | locus YDL185W, strain tfp1, hits give low values 0.984 | locus YDL192W, strain arf1, hits give low values 1 | locus YDR001C, strain nth1, hits give low values 0.992 | locus YDR069C, strain doa4, hits give low values 1.02 | locus YDR101C, strain arx1, hits give low values 1.02 | locus YDR137W, strain rgp1, hits give low values 1 | locus YDR150W, strain NUM1, hits give low values 1.02 and 0.999 | locus YDR159W, strain sac3, hits give low values 1.01 | locus YDR162C, strain NBP2, hits give low values 1 | locus YDR195W, strain ref2 0.992 | locus YDR297W, strain sur2, hits give low values 0.99 | locus YDR318W, strain mcm21, hits give low values 0.996 | locus YDR334W, strain swr1, hits give low values 0.982 | locus YDR335W, strain msn5, hits give low values 0.992 | locus YDR363W, strain ESC2, hits give low values 1.02 and 0.978 | locus YDR388W, hits give low values 0.994 | locus YDR392W, strain spt3, hits give low values 0.912 | locus YDR502C, strain sam2, hits give low values 0.999 | locus YEL003W, strain gim4, hits give low values 1.01 | locus YEL037C, strain rad23, hits give low values 0.993 | locus YEL061C, strain CIN8 (second series), hits give low values 0.994 | locus YEL061C, strain CIN8, hits give low values 1.01 | locus YER002W, strain NOP16, hits give low values 0.997 and 0.956 | locus YER015W, strain faa2, hits give low values 0.995 | locus YER016W, strain bim1, hits give low values 1.01 | locus YER110C, hits give low values 0.997 | locus YER111C, strain swi4, hits give low values 0.985 | locus YER155C, strain BEM2 (second series), hits give low values 0.989 | locus YER155C, strain BEM2, hits give low values 1.01 | locus YER167W, strain BCK2, hits give low values 0.992 | locus YFR010W, strain ubp6, hits give low values 0.992 | locus YGL078C, strain dbp3, hits give low values 0.995 | locus YGL086W, strain mad1, hits give low values 0.994 | locus YGL167C, strain pmr1, hits give low values 0.989 | locus YGL173C, strain kem1, hits give low values 0.999 | locus YGL227W, strain vid30, hits give low values 0.99 | locus YGL240W, strain doc1, hits give low values 0.982 | locus YGL248W, strain PDE1, hits give low values 1.01 | locus YGL253W, strain hxk2, hits give low values 0.999 | locus YGR078C, strain PAC10, hits give low values 1.02 and 0.98 | locus YGR135W, strain pre9, hits give low values 0.993 | locus YGR229C, strain SMI1, hits give low values 1.01 | locus YGR252W, strain gcn5, hits give low values 0.936 | locus YHR013C, strain ard1, hits give low values 0.976 | locus YHR027C, strain rpn1, hits give low values 0.997 | locus YHR030C, strain SLT2, hits give low values 1.01 and 0.977 | locus YHR079C, strain IRE1 (second series), hits give low values 1 | locus YHR079C, strain IRE1, hits give low values 0.993 | locus YHR094C, strain hxt1, hits give low values 0.987 | locus YHR129C, strain ARP1, hits give low values 1.01 | locus YHR142W, strain chs7, hits give low values 0.965 | locus YHR200W, strain rpn10, hits give low values 1 | locus YIL066C, strain RNR3, hits give low values 1.01 | locus YIL073C, strain SPO22, hits give low values 1.05 | locus YIL125W, strain kgd1, hits give low values 0.99 | locus YIR030C, strain dcg1, hits give low values 1.01 | locus YJL092W, strain hpr5, hits give low values 0.985 | locus YJL095W, strain BCK1 (second series), hits give low values 0.995 | locus YJL095W, strain BCK1, hits give low values 1.03 and 0.991 | locus YJL115W, strain asf1, hits give low values 0.995 | locus YJL129C, strain trk1, hits give low values 0.979 | locus YJL134W, strain LCB3, hits give low values 1.02 | locus YJL154C, strain vps35, hits give low values 0.995 | locus YJL164C, strain tpk1, hits give low values 0.998 | locus YJL166W, strain qcr8, hits give low values 0.972 | locus YJL168C, strain set2, hits give low values 0.984 | locus YJL187C, strain SWE1 (second series), hits give low values 1.01 | locus YJL187C, strain SWE1, hits give low values 1 | locus YJR043C, strain POL32, hits give low values 1.01 | locus YJR066W, strain TOR1, hits give low values 0.944

From PubChem BioAssay AID1159580 (chemical genetic matrix, 2015)
